Screen size: about 290,000 compounds; about 27,000 (9.3%) were called active. Only a selection was taken, and actives are over-represented in it overall. A number with no mark means an inactive call. Rule as the data show it: active = inhibition mostly above about 28% (no sharp cut-off); inactive = mostly below about 43%.

The experiment is described as follows: A qHTS for Small Molecule Inhibitors of Shiga Toxin. Also: 0% is about no effect. The note with it: Vero cells, Shiga toxin protein synthesis inhibition reporter; at 38.7 µM, hits give high values.
Broadly, the inhibition is the relative decrease from the control value, in per cent. `Nc1nnnn1/N=C/c1cc([N+](=O)[O-])ccc1O`: the inhibition was 19.7%.
To `O=C(COC(=O)c1ccccn1)Nc1cccc2ccccc12` belongs -15.8%; to `COc1ccc(C[C@H](C(=O)O)N2C(=O)c3ccc(C(=O)O)cc3C2=O)cc1`, 2.25%.
In the case of `Cc1ccc(C(=O)Cn2cc([N+](=O)[O-])nc2C)cc1` it was -7.99%; in that of `C/C(=N\NC(=O)c1ccoc1C)c1ccccc1O`, 104% (active).
To `CC1CC(C)CN(C(=O)CSc2ccsc2[N+](=O)[O-])C1` (configuration not stated) belongs 63.3% (active); to `CCCCCC(=O)Nc1ccc(-c2cn3cccnc3n2)cc1`, 64.5%; to `COc1ccc(-c2ccc(OC)c(C3C4C=CCC(C)C4C(=O)N3Cc3ccccc3)c2)cc1C` (configuration not stated), 31.9%.
For `O=C(c1ccc(CS(=O)(=O)c2ccccc2)o1)N1CCN(c2ccccc2)CC1`, the inhibition is -5.16%.
Regarding `CC1CC(C)CN(CCCNC(=O)c2csc3c2CCCCC3)C1` (configuration not stated), the inhibition is -1.88%.
For the molecule `O=C1C(=O)N(CCN2CCOCC2)C(c2cccc(Cl)c2)/C1=C(/O)c1ccc2c(c1)OCO2` (configuration not stated), the inhibition was -5.97%.
To `O=C(c1ccc(F)cc1)n1cc(C(=S)N2CCOCC2)c2ccccc21` belongs -2.34%; to `CN1C(=O)[C@H]2[C@@H](C3CC3)N3C(=O)CN(Cc4ccccc4)C(=O)[C@@]3(C)[C@H]2C1=O`, 1.87%.
With `Cc1ccc(Oc2nc(-c3ccccn3)nc3ccccc23)cc1`, the inhibition was 57.7% (active).
In the case of `CC(C)(C)NC(=O)NC(=O)COC(=O)C1c2ccccc2Oc2ccccc21` it was -5.17%; in that of `COc1ccc(C2CC(c3cccs3)=NN2c2ccc(F)cc2)cc1OC` (configuration not stated), 26.5%; in that of `CC1CCCC(NC(=O)CN2CCN(Cc3ccc(Cl)cc3)C2=O)C1C` (configuration not stated), -12.5%.
To `O=[N+]([O-])c1ccc(NC(=S)N2CCN(c3ccccn3)CC2)cc1` belongs -11.7%; to `Cc1c(Cl)cccc1NC(=O)CCC(=O)N/N=C/c1ccco1`, 4.7%.
To `CC1CCCC(NC(=O)c2cccc(N3CCCC3=O)c2)C1C` (configuration not stated) belongs 87.5% (active).
For the molecule `COc1ccc(C2NC(=S)NC3=C2CCc2ccccc23)cc1OC` (configuration not stated), the inhibition is -17%.
In the case of `COC(=O)c1nc(NC(=O)c2ccc(C(C)(C)C)cc2)n[nH]1` it was 10.9%; in that of `Cc1ccc(NC(=O)Nc2nnc(-c3ccncc3)s2)cc1`, -16.3%; in that of `CCN1/C(=C/c2ccc3ccc(C)cc3[n+]2CC)Sc2ccccc21`, 5.47%.
For the molecule `CC(=O)c1ccc(S(=O)(=O)N(C)CCCC(=O)N(C)Cc2ccccc2F)cc1`, the inhibition is -5.36%.
In the case of `COc1ccc(-c2nnc3n2CCCCC3)cc1` it was 5.25%; in that of `COc1ccc2nc(NC(=O)[C@@H]3CCCN3C(=O)c3cccs3)sc2c1`, 60.1%; in that of `CCOc1cccc(/C=N/N2C(=O)CSC2=S)c1O`, 38% (active).
For `Cc1cccc(C)c1NC(=O)C(Cl)C(=O)c1ccccc1` (configuration not stated), the inhibition is -15.6%.
In the case of `O=C(NCc1cccnc1)C(=O)Nc1nc(-c2ccccc2)cs1` it was 98% (active); in that of `Cc1ccc(NC(=O)CC(=O)Nc2ccc(C)cc2)cc1`, -2.71%.
To `Cc1nc2nc(SCC(=O)Nc3cccc(F)c3)[nH]c2cc1Br` belongs 6.55%.
As to `CCCC(=O)Nc1nc2ccc(NC(=O)c3c(F)c(F)c(OC)c(F)c3F)cc2s1`, the inhibition was -15.8%.
In the case of `COc1cc(SC)ccc1C(=O)Nc1cc(C)ccn1` it was 71.5% (active); in that of `O=C(Nc1ccc(Cl)cc1)c1cccc(OC(=S)N2CCOCC2)c1`, 18%.
As for `CN1CCN(CCNC(=O)Nc2ccccc2[N+](=O)[O-])CC1`, the inhibition was 24.3%.
To `Cn1c(S(=O)(=O)O)nc2ccccc21` belongs -9%; to `COc1ccc(N(C(=O)CNC(=O)c2ccco2)C(C(=O)NCC2CCCO2)c2ccccc2)cc1Cl` (configuration not stated), 15.8%; to `Cc1nn(CC(=O)Nc2ccc3c(c2)nc(CN2CCCCC2)n3C)c(=O)c2ccccc12`, -8.7%.
In the case of `COC(=O)[C@H](Cc1ccccc1)NC(=O)N1CC(C)OC(C)C1` (some centres not stated) it was -8.27%.
Regarding `CCOc1ccccc1NC(=O)C1CCCN(S(=O)(=O)c2ccccc2)C1` (configuration not stated), the inhibition was -4.05%.
In the case of `Cc1ccc(C(=O)/C=C/Nc2ccc(S(=O)(=O)Nc3onc(C)c3C)cc2)cc1` it was 67.9% (active).
In the case of `Cc1c(C)c(C)c(S(=O)(=O)N2CCC3(CC2)OCCO3)c(C)c1C` it was -4.05%; in that of `O=c1nc(N/N=C/c2ccco2)cn[nH]1`, 84% (active); in that of `CCCOC1CCCN(C(=O)c2cc(COc3cncc(Cl)c3)on2)C1` (configuration not stated), 54.4% (active).
To `COc1ccc(Cl)cc1NS(=O)(=O)c1cccc(C(=O)NCC2CCCO2)c1` (configuration not stated) belongs -3.5%; to `C/C(=N\Nc1cccc(C(=O)O)c1)c1ccc2c(c1)Nc1ccccc1S2`, 77.7% (active).
On to `Fc1ccc(-c2ccc(CNCc3ccccn3)o2)cc1Cl`, for which the inhibition was 2.57%.
For the molecule `O=C(CSc1ccccc1)Nc1ccc(NC(=O)c2ccco2)cc1`, the inhibition was 38.7%.
To `COc1ccc(C(C(=O)NC2CCCCC2)N(C(=O)c2snc(C(N)=O)c2N)c2ccccc2OC)cc1` (configuration not stated) belongs -17.5%; to `Cc1ccc(-c2cn3cc([N+](=O)[O-])ccc3n2)cc1`, 190% (active); to `Cc1ccc(NC(=O)O/N=C/c2cccc([N+](=O)[O-])c2)cc1`, 70.8% (active).
For `COc1cc(N2CCCC2)c(OC)cc1/C=C(/C#N)c1cccc(Br)c1`, the inhibition was -23.2%.
To `CC(NC(=O)C(=O)NN=C1CCC(C(C)(C)C)CC1)c1ccccc1` (configuration not stated) belongs -9.73%; to `CN(C)S(=O)(=O)c1ccc(C(=O)NCCN=C2NS(=O)(=O)c3ccccc32)cc1`, -13.8%; to `Cc1ccc(N(Cc2ccccc2O)C(=O)c2ccccc2F)cc1`, -2.19%.
In the case of `CN(CCNC(=O)c1cc2c(-c3ccccc3F)nn(C)c2s1)C1CCCCC1` it was -4.2%; in that of `COC(=O)c1ccc(NC(=O)Nc2ccc(C)cc2)cc1`, 46% (active).
For `COc1ccc(CSc2nnnn2-c2ccc(C(=O)O)cc2)cc1`, the inhibition was -2.72%.
In the case of `COc1ccc(-c2nc3ccccc3n2CCC(C)C)cc1OC` it was -2.89%; in that of `COC(=O)C(=Nc1ccccc1)/C(C(=O)C(=O)N(C)c1ccccc1)=C(\O)c1ccc(Cl)cc1`, 127% (active).
In the case of `CCc1nn(-c2cc(Oc3cccc4ccccc34)nc(-c3ccccc3)n2)c(N)c1C#N` it was -16.3%.
In the case of `Cc1ccc(N2CC(C(=O)NCCS(=O)(=O)N3CCN(c4ccccc4)CC3)CC2=O)cc1` (configuration not stated) it was 4.33%; in that of `COc1ccc(C(=O)NNC(=S)NC(=O)c2ccccc2)cc1`, 31.4%.
Consider `Cc1ccc(C(=O)NCC(=O)OCc2nnc(-c3ccccc3)o2)cc1`, for which the inhibition is 9.19%.
To `CCn1c(SCC(=O)NC2CC2)nnc1-c1ccncc1` belongs 6.57%.
To `CN1CCN(Cc2nc3cc(NC(=O)COc4ccc([N+](=O)[O-])cc4)ccc3n2C)CC1` belongs -2.13%; to `O=C(CSc1ncccn1)N1CCCC1`, 15.5%; to `NS(=O)(=O)c1ccc(CCNc2nc(C(F)(F)F)nc3ccccc23)cc1`, -9.53%.
In the case of `COC(=O)CSc1ncnc2c1cnn2-c1ccc(C)cc1C` it was -5.7%.
`O=C(Nc1ccncc1)c1ccc(Cl)c([N+](=O)[O-])c1`: the inhibition is -0.478%.
In the case of `CCn1c2ccccc2c2cc(NC(=O)CNC)ccc21` it was -4.7%.
To `O=S(=O)(c1ccc(-c2ccno2)s1)N1CCCCC1` belongs -11.5%; to `COc1ccccc1N1CCN(S(=O)(=O)c2ccc(Cl)cc2)CC1`, -2.2%; to `CCCC(=O)N1c2ccc(-c3csc(N)n3)cc2CC1C` (configuration not stated), 71.3% (active).
In the case of `O=C(NCCc1ccccc1Cl)C1CCC(=O)N(CCCc2ccccc2)C1` (configuration not stated) it was -7.04%; in that of `Cc1nn(Cc2ccc(Cl)cc2)c(Cl)c1/C=N/NC(=O)c1cccnc1`, -8.32%.
Turning to `Cc1ccc(-c2nnc(CN3CCN(C)CC3)o2)cc1`, the inhibition is 21.4%.
To `C/C(=C\C(=O)c1ccccc1)Nc1cccc(O)c1` belongs 141% (active); to `O=C(NCCN1CCOC1=O)C1CCC(=O)N(CCc2ccc(Cl)cc2)C1` (configuration not stated), -3.56%.
In the case of `CCCC(=O)N=c1sc2cccc(F)c2n1C` it was -7.62%; in that of `COCCNC(=O)CN(Cc1ccco1)C(=O)CCC(=O)Nc1nccs1`, -8.05%.
For `COc1cccc(N(CC(=O)NCc2ccccc2)C(=O)CCC(=O)Nc2nccs2)c1`, the inhibition was -2.69%.
In the case of `Cc1noc(NS(=O)(=O)c2ccc(NC(=O)c3oc4ccc(F)cc4c3C)cc2)c1C` it was -2.45%.
To `COc1cccc(C(=O)Nc2nnc(S(=O)(=O)N3CCCCC3)s2)c1` belongs 6.87%.
To `Cc1cc(Cl)c(S(=O)(=O)NCC2CCCO2)cc1OCC(N)=O` (configuration not stated) belongs -1.08%; to `COc1ccc2c(c1)N(C)/C(=C1/SC(=S)N(NC(C)=O)C1=O)S2`, 7.78%; to `CCSc1nnc(-c2cc3c(s2)-c2ccccc2CC3)o1`, 73.3% (active).
`Cc1ccsc1-c1cc(C(=O)O)c2c(ccc3ccccc32)n1`: the inhibition is 17.5%.
As for `CCOc1ccc(NC(=O)COc2ccc(S(=O)(=O)N3CCCC3)cc2)cc1`, the inhibition was 22.6%.
Turning to `Cc1cc(NC(=O)CSc2nc3c(cc2C#N)CCCCC3)no1`, the inhibition is 78.8% (active).
In the case of `Cc1cc(Br)ccc1NC(=S)NC1CCCC1` it was 35.4%; in that of `O=C(Cn1c(NCCO)nc2ccccc21)c1ccc(Cl)cc1Cl`, -8.74%.
For `O=C(Oc1cccc(C(=S)N2CCOCC2)c1)c1cccc(Cl)c1`, the inhibition was -28.3%.
To `S=C(Nc1ccc2c(c1)OCO2)N1CCCC1` belongs 87.4% (active); to `CC(Sc1nnc(-c2ccccc2F)n1C1CC1)C(N)=O` (configuration not stated), -9.07%.
Consider `Cc1cc(S(=O)(=O)c2cc3ccc(O)c(C)c3oc2=O)ccc1F`, for which the inhibition is 23.1%.

The values above are taken from PubChem BioAssay AID2315 (National Center for Advancing Translational Sciences (NCATS), 2010).
